As usually defined, the viability is a read-out of living cells in per cent, often relative to untreated cells.

Screen size: about 140,000 compounds; about 1,700 (1.2%) were called active. The sample holds actives, similar compounds and a random draw of the others, so the mix is not that of the screen. Values without a mark were called inactive.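 How the source made its calls: active means viability at or below a set limit, 4 SD under the median of all tested compounds (cut at about 3.7% in these data); inactive means the rest.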

This passage reports viability results from PubChem BioAssay AID827 (SRMLSC, 2007).

The nature of the experiment: viability loss in PTEN-deleted colon tumor cells – cell-based, HCT116, CellTiter-Glo, primary screen (AID 827).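 Further: PTEN knockout HCT116 line with beta catenin targeted HCT116 as companion control.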 The note with it: HCT116 PTEN-null viability, 60 h, at 10 µM, active compounds read low. In general terms: ATP-based viability assays read luminescence as a measure of living cells.
As to `COc1cccc2cc(C(=O)N(C)C)c(=O)oc12`, the viability is 1.64% (active).

Take `CC1CCN(C(=S)NC2CC3CCC2C3)CC1` (stereo not drawn): the viability was 95.9%. Next, `CCn1c(/C=C/c2ccc([N+](=O)[O-])o2)nc2ccccc2c1=O`: 2.45% (active). The result for `CC(=O)N1CCN(c2cccc(C)c2C)CC1` reads 98%; that for `CC(C)(C)C(=O)N1CCC[C@@]1(CO)C(=O)O`, 93.1%.

Turning to `Cn1cc([N+](=O)[O-])c(C(=O)Nc2cnn(Cc3ccc(F)cc3)c2)n1`, the viability is 3.56% (active). `Cc1nc(NCCN)c(C#N)c2c1COC(C)(C)C2`: the viability is 101%.

As for `O=C(Cc1ccc(Cl)c(Cl)c1)Nc1ccc(SC(F)F)cc1`, the viability was 26.6%. The result for `CCN1/C(=C/c2ccc3ccc(C)cc3[n+]2CC)Sc2ccccc21` reads 2.61% (active); that for `Cc1ccc(/C=C/C(=O)Nc2cc(S(=O)(=O)N3CCCCCC3)ccc2OCC(F)(F)F)o1`, 75.3%; that for `O=C(O)c1cccc(S(=O)(=O)Nc2ccc(O)cc2Sc2nc3ccccc3s2)c1`, 94%. In the case of `Cc1cc(C(=O)COC(=O)CNC(=O)c2ccc(F)cc2)c(C)n1Cc1ccco1`, the viability is 96.4%. As to `CC(C)(C)C1CCC(OC(=O)CCC(=O)Nc2ccccc2)CC1` (stereo not drawn), the viability was 87%.

As to `Cc1cccc(NC(=O)c2sc(-c3ccccc3)nc2-c2ccc([N+](=O)[O-])cc2)c1`, the viability is 73.5%.

Regarding `Cc1[nH]c(=O)c(C(=O)/C=C/c2ccccc2)c2c1CCCC2`, the viability was 1.81% (active). Next, `COc1cc(/C=N\NC(=O)CNC(=O)c2cccc([N+](=O)[O-])c2)ccc1O`: 98.5%; `COC(=O)c1c(NC(=O)CN2CCN(S(=O)(=O)c3ccccc3[N+](=O)[O-])CC2)sc2c1CCC(C)C2` (stereo not drawn): 93.5%; `O=C(NNc1ccccc1Cl)C(O)(c1cccc(C(F)(F)F)c1)c1cccc(C(F)(F)F)c1`: 1.89% (active). The result for `COc1ccccc1CNC(=O)CN1CCC(n2cnc3cc(F)ccc32)CC1` reads 101%; that for `CCCC(=O)Nc1ccc(C(=O)N/N=C/c2ccc[nH]2)cc1`, 80.1%.

Turning to `CCCCN(C)CCC(=O)Nc1ccc(Cl)cc1`, the viability was 91.2%. The result for `CCCCCCc1cc2cc(-c3nnc(-c4ccccc4)o3)c(=O)oc2cc1O` reads 1.84% (active); that for `Cc1[nH]n(-c2ccc(Cl)cc2)c(=O)c1/C=N/n1c(C)nc2ccccc2c1=O`, 33.6%. Next, `O=C(CCCN1C(=O)/C(=C/c2ccco2)SC1=S)Nc1ccccc1`: 24%; `Cc1cccc(OCC(=O)NC(=S)Nc2ccccc2N2CCOCC2)c1`: 99.9%. Next, `COc1ccc(NC(=O)c2nc(-n3nc(C)cc3C)ccc2Cl)cc1Cl`: 72.5%; `O=C(/C=C/Sc1ncn[nH]1)c1ccc(Cl)cc1`: 2.52% (active); `Cc1cccc(C)c1Nc1nnc(SCC(=O)Nc2sccc2C#N)s1`: 92.1%.

With `CSc1nc(C)cc(SC(C(C)=O)C(=O)Nc2ccccc2)n1` (stereo not drawn), the viability is 88.1%. Next, `CCOC(=O)c1c(C)[nH]c2c1-c1ccccc1C(=O)C2=O`: 1.66% (active); `Cc1cc(OCCCC(=O)NCCN2C(=O)S/C(=C\c3cccnc3)C2=O)ccc1Cl`: 78.4%; `Cc1nc2ccccc2cc1O`: 103%.

On to `CCCc1nc2c([nH]1)C(c1cccnc1)C(C#N)=C(N)O2` (stereo not drawn), for which the viability is 98.7%. With `CC1CCN(c2ccc(C(=O)Nc3nnc(C4CC4)s3)cc2[N+](=O)[O-])CC1`, the viability was 96.1%.

Regarding `CC(C)(C)c1ccc(C(=O)CSc2ncn[nH]2)cc1`, the viability is 94.8%. For the compound `Cc1ccc(S(=O)(=O)N2CCC(C(=O)N[C@@H](C)C(=O)NCc3ccco3)CC2)cc1`, the viability was 102%. The result for `CC(Nc1nc(N2CCCC2)nc2ccccc12)c1ccccc1` (stereo not drawn) reads 2.77% (active); that for `O=C(/C=C\c1cn(-c2ccccc2)nc1-c1cccs1)N1CCOCC1`, 67.3%. As to `O=C(CCC(=O)c1cccs1)NCc1ccccc1`, the viability is 97.4%. The result for `Cc1c(C2=CCN(S(=O)(=O)c3ccc(Cl)cc3)CC2)c2ccccc2n1C` reads 74%; that for `O=C(NCCc1ccccc1)C1CCC(Cn2c(=O)c3ccccc3n(Cc3cccnc3)c2=O)CC1` (stereo not drawn), 63.7%. As to `CCC1CCc2c(sc(NC(C)=O)c2C#N)C1` (stereo not drawn), the viability is 95.5%. Next, `C/C(O)=C\c1nc(=O)c2c(C)cc(C)nc2n1-c1ccccc1`: 2.19% (active).

For `CN1CCN(CC(=O)Nc2sc3c(c2C#N)CCC(C(C)(C)C)C3)CC1` (stereo not drawn), the viability is 3.39% (active). Next, `Cn1c(C(=O)NCCN2CCc3ccccc3C2)cc2c(=O)[nH]c3ccccc3c21`: 75.8%; `C=CCc1cccc2cc(C(=O)OCC)c(=O)oc12`: 104%. Next, `CCOC(=O)CN(Cc1ccc(OC)c(OC)c1)S(=O)(=O)c1ccc(OC)cc1`: 96.9%; `O=C(O)c1ccccc1-c1ccccc1C(=O)Nc1cccc2ccccc12`: 96%; `COc1ccc(C(CCNCc2ccccc2F)c2ccc(F)cc2)cc1` (stereo not drawn): 10.1%. Next, `COc1ccc(C(=O)CSc2nnc(NC(=O)C3CC(=O)N(c4cccc(OC)c4)C3)s2)cc1` (stereo not drawn): 94.8%; `O=C(NCc1ccc2c(c1)OCO2)c1ccc2c(c1)C(=O)N(CC1CCCO1)C2=O` (stereo not drawn): 1.19% (active). `Cn1cc(/C=C/c2nc3ccccc3c(=O)n2-c2cccc([N+](=O)[O-])c2)c2ccccc21`: the viability was 62.3%. For the compound `COc1ccccc1C(=O)Nc1ccc(OCc2nnc3c4ccccc4c(C)nn23)cc1`, the viability was 101%.

With `C=CCNC(=S)NNC(=O)c1ccc(Br)o1`, the viability is 94.9%. As to `COc1ccccc1C(=O)Nn1c(-c2cccs2)nc2ccccc2c1=O`, the viability was 95%. The result for `O=C(Nc1c2c(nc3ccccc13)CCCC2)c1ccccc1Br` reads 86.9%. The result for `O=C1CCCC2=C1C(c1ccccc1)n1c(s/c(=C/c3cccc(F)c3)c1=O)=N2` (stereo not drawn) reads 80.9%; that for `O=C(Nc1ccccc1)c1cc2ccccc2[nH]1`, 66.4%. The result for `Cc1ccc(C(=O)NCC2CCCO2)o1` (stereo not drawn) reads 101%; that for `CCCOc1ccc(C(=O)C(CCC(CNCC)C(=O)c2ccc(OCCC)cc2)CNCC)cc1` (stereo not drawn), 0.64% (active); that for `CC(C)(C)NCCCOc1ccc(Cl)cc1C(C)(C)C`, 40.9%. Turning to `CNc1nc(Nc2ccc(C)c(Cl)c2)nc(N)c1[N+](=O)[O-]`, the viability was 2.94% (active). Next, `Nc1nnc(SCC(=O)Nc2ccc3nc(SCC(=O)Nc4ccccc4)sc3c2)s1`: 72.2%; `O=C(NCc1ccc(Cl)c(Cl)c1)c1cccnc1`: 100%; `CCO/N=C(/C)c1c(O)cc(-c2ccccc2)n(-c2ccccc2)c1=O`: 103%. Consider `Nc1nc(NCCCN2CCOCC2)nc(Nc2ccccc2)c1[N+](=O)[O-]`, for which the viability is 63.9%. With `Cc1cccc(C)c1NC(=O)C(c1ccccc1)N1CC(=O)Nc2ccccc21` (stereo not drawn), the viability is 66%. The result for `N#CCSc1nc2ccccc2c(=O)n1-c1ccccc1` reads 90.5%.

Turning to `CC(Sc1nnc2c(n1)C1CCC2(C)C1(C)C)C(=O)Nc1ccccc1` (stereo not drawn), the viability was 87.5%.

Take `COc1cc(NC(=O)COC(=O)CSc2ccc3ccccc3c2)c(C)cc1[N+](=O)[O-]`: the viability was 96.9%. Next, `Cc1ccc(Cl)cc1N1CCN(C(=O)c2cccc3c(=O)c(C)c(-c4ccccc4)oc23)CC1`: 1.24% (active); `CC(C)Nc1nnc(SCC(=O)c2c[nH]c3ccccc23)s1`: 87.3%; `COc1ccc(S(=O)(=O)Nc2ccc(O)c(Sc3nc4ccccc4s3)c2)cc1`: 78.8%. The result for `O=C(CC1SC(=Nc2ccccc2)N(Cc2ccccn2)C1=O)Nc1cccc(Cl)c1` (stereo not drawn) reads 76.2%. Regarding `COc1ccc(CCN(C(=O)COc2ccccc2)c2nc(-c3ccccc3)cs2)cc1OC`, the viability was 74.5%. The result for `COc1cccc2cc(C(=O)N3CCN(C(=O)c4ccccc4)CC3)c(=O)oc12` reads 87.7%; that for `O=C(O)C1CC(=O)N(Cc2cccnc2)C1` (stereo not drawn), 100%; that for `c1ccc2cc3c(NCCN4CCOCC4)ccnc3cc2c1`, 3.31% (active). The result for `OCCCN1c2ccccc2Nc2nnc(-c3ccccc3)cc21` reads 53.1%. Regarding `CCCc1cc(-c2nc(-c3ccc(C)cc3)cs2)ccn1`, the viability was 26.2%. Next, `O=C(O)c1cnn2c(C(F)(F)F)cc(-c3ccccc3)nc12`: 95.3%; `O=[N+]([O-])c1ccc(N2CCN(S(=O)(=O)c3ccccc3)CC2)cc1N1CCc2ccccc2C1`: 89.4%. Next, `CC(=O)NCCC(=O)Nc1nc(C)c(Cc2ccc3c(c2)OCO3)s1`: 99.8%. Next, `O=C(Nc1ccc2ccccc2c1)/C(=C\c1ccc2c(c1)OCO2)NC(=O)c1ccco1`: 95.8%; `O=C1/C(=C\c2ccccc2Cl)SC(=S)N1CCC(=O)N1CCCc2ccccc21`: 2.6% (active). With `Cc1cc(C(=O)N/N=C/c2cc([N+](=O)[O-])cc(C)c2O)n[nH]1`, the viability was 83%. The result for `CCN(CC)CCOc1ccc2c(c1)C(=NNC(=O)c1ccccn1)c1cc(OCCN(CC)CC)ccc1-2` reads 0.61% (active); that for `COCCNc1nc(N)c([N+](=O)[O-])c(NCCO)n1`, 100%. For `COC(=O)Cc1csc(/N=C/c2c(O)n(-c3cccc(C(F)(F)F)c3)c(=O)c3ccccc23)n1`, the viability was 47.7%. The result for `Fc1ccccc1/C=C1\CCCC2=C1Nc1ncnn1C2c1ccccc1F` (stereo not drawn) reads 2.48% (active). `COC(=O)CN1C(=S)N(c2ccccc2)C(=O)C1CC(=O)Nc1ccc(Cl)cc1` (stereo not drawn): the viability is 91.3%. As to `Cc1ccc(Oc2cc(NC(=O)CCCn3nc(C)c([N+](=O)[O-])c3C)cc([N+](=O)[O-])c2)cc1`, the viability was 71.1%. Next, `CCC(=O)Nc1ccc(C(=O)Nc2ccc3c(c2)C(=O)N(CC2CCCO2)C3=O)cc1` (stereo not drawn): 107%.
